From PubChem BioAssay (Tox21)
Where “and” joins values, the source holds several entries; their conditions need not be identical. Equal values may be shown once. Records with an inconclusive call do not appear. More than one record can exist for a structure, and the calls need not agree. Calls of active or inactive are those of the source. Calls come from the whole dose curve; as a rule, active = well fitted curve in the direction sought with a large enough effect in the repeat runs; inconclusive = weak or mixed curves; inactive = no such curve, though single readings can be large; an effect the other way counts as inactive or inconclusive.

Key:
[1] = qHTS RealTime-Glo MT Cell Viability Assay in HEK293 cells - 16 hour (AID 1224872); note: nearly all actives have a fitted effect of over 50% in size
Procedure, shortened: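 HEK293 cells were seeded at 600 cells/well together with NanoLuc luciferase and cell-permeant prosubstrate, preincubated 5 h at 37 C/5% CO2, then given compound in DMSO by pintool. Luminescence from viable-cell prosubstrate reduction was read repeatedly over 40 h.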

[2] = qHTS RealTime-Glo MT Cell Viability Assay in HepG2 cells - 8 hour (AID 1224873); note: nearly all actives have a fitted effect of over 55% in size
Procedure, shortened: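 HepG2 cells (600/well) mixed with RealTime-Glo MT reagent, settled 5 h at 37 C/5% CO2 before compound addition. Nonlytic NanoLuc luminescence from viable-cell prosubstrate reduction read repeatedly during 40 h treatment at 37 C.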

[3] = qHTS RealTime-Glo MT Cell Viability Assay in HEK293 cells - 40 hour (AID 1224874); conditions: RealTime-Glo luminescence; max response: stronger effect = lower value; note: nearly all actives have a fitted effect of over 50% in size
Procedure, shortened: (§1)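 Tox21 screen in HEK293 using RealTime-Glo MT chemistry, with cells and reagent co-dispensed. Luminescence proportional to viable cell number was captured at intervals during 40 h compound exposure at 37 C.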

[4] = A CellTox Green Cytotoxicity Assay to monitor cytotoxicity in HEK293 cells - 24 hour (AID 1224875); note: nearly all actives have a fitted effect of over 45% in size
Procedure, shortened: (§2)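 Seeding of HEK293 cells together with cytotoxicity dye preceded a 5 h incubation at 37 C/5% CO2. Test compounds in DMSO were then added and fluorescence monitored across 40 h.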

[5] = A CellTox Green Cytotoxicity Assay to monitor cytotoxicity in HepG2 cells - 16 hour (AID 1224876); note: nearly all actives have a fitted effect of over 45% in size
Procedure, shortened: (§3)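 Nonlytic assay: viable cells exclude the dye, so fluorescence scales with cell death. HepG2 at 600 cells/well, compounds added after 5 h, signal read across 40 h.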

[6] = qHTS RealTime-Glo MT Cell Viability Assay in HepG2 cells - 32 hour (AID 1224877); note: nearly all actives have a fitted effect of over 55% in size
Procedure, shortened: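 HepG2 cells were seeded at 600 cells/well together with NanoLuc luciferase and a cell-permeant prosubstrate, preincubated 5 h at 37 C/5% CO2, then pin-dosed with compounds in DMSO. Nonlytic luminescence from viable cells was read at each time point.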

[7] = A CellTox Green Cytotoxicity Assay to monitor cytotoxicity in HepG2 cells - 24 hour (AID 1224878); note: nearly all actives have a fitted effect of over 45% in size
Procedure, shortened: as §3

[8] = A CellTox Green Cytotoxicity Assay to monitor cytotoxicity in HepG2 cells - 40 hour (AID 1224879); note: nearly all actives have a fitted effect of over 40% in size
Procedure, shortened: as §3

[9] = qHTS RealTime-Glo MT Cell Viability Assay in HEK293 cells - 0 hour (AID 1224880); note: nearly all actives have a fitted effect of over 45% in size
Procedure, shortened: as §1

[10] = A CellTox Green Cytotoxicity Assay to monitor cytotoxicity in HEK293 cells - 32 hour (AID 1224881); note: nearly all actives have a fitted effect of over 40% in size
Procedure, shortened: as §2
% is set by controls: 0 for no effect and ±100 for the full control effect; potency is the fitted concentration of half-maximal effect.

CC(C)CC(C)N (stereo not given)
inactive: Potency [1] | Potency [2] | max response [3] 4.09% | Potency [4] | Potency [5] | Potency [6] | Potency [7] | Potency [8] | Potency [9] | Potency [10]

CCCCCCCCCCBr
inactive: Potency [1] | Potency [2] | max response [3] -10.6% | Potency [4] | Potency [5] | Potency [6] | Potency [7] | Potency [8] | Potency [9] | Potency [10]

COS(=O)(=O)c1ccc(C)cc1
inactive: Potency [1] | Potency [2] | max response [3] 16.1% | Potency [4] | Potency [5] | Potency [6] | Potency [7] | Potency [8] | Potency [9] | Potency [10]

COc1ccc(N)cc1N
inactive: Potency [2] | max response [3] -27.7% | Potency [4] | Potency [6] | Potency [7] | Potency [8] | Potency [9] | Potency [10]
active: Potency [1] 35.8 µM | Potency [3] 50.5 µM

c1ccc2c(c1)[nH]c1cnccc12
inactive: Potency [1] | Potency [2] | max response [3] 0.679% | Potency [4] | Potency [5] | Potency [6] | Potency [7] | Potency [8] | Potency [9] | Potency [10]

C1CCC2CCCCC2C1 (stereo not given)
inactive: Potency [1] | Potency [2] | max response [3] 15.5% | Potency [4] | Potency [5] | Potency [6] | Potency [7] | Potency [8] | Potency [9] | Potency [10]

CC(C)CCCCCOC(=O)c1ccccc1C(=O)OCCCCCC(C)C
inactive: Potency [1] | Potency [2] | max response [3] -3.2% | Potency [4] | Potency [5] | Potency [6] | Potency [7] | Potency [8] | Potency [9] | Potency [10]

COCC(=O)N(c1c(C)cccc1C)[C@H](C)C(=O)OC
inactive: Potency [1] | Potency [2] | max response [3] -0.139% | Potency [4] | Potency [5] | Potency [6] | Potency [7] | Potency [8] | Potency [9] | Potency [10]

COP(=O)(CCC(=O)NCO)OC
inactive: Potency [1] | Potency [2] | max response [3] 14% | Potency [4] | Potency [5] | Potency [6] | Potency [7] | Potency [8] | Potency [9] | Potency [10]

CC(C)CBr
inactive: Potency [1] | Potency [2] | max response [3] 0.766% | Potency [4] | Potency [5] | Potency [6] | Potency [7] | Potency [8] | Potency [9] | Potency [10]

O=c1ssc(Cl)c1Cl
active: Potency [1] 17.4 µM | Potency [2] 21.9 µM | Potency [3] 13.8 µM | Potency [4] 38.9 µM | Potency [5] 19.5 µM | Potency [6] 21.9 µM | Potency [7] 19.5 µM | Potency [8] 19.5 µM | Potency [9] 24.5 µM | Potency [10] 24.5 µM

O=c1[nH]c2ccccc2n1C1CCN(CCCC(c2ccc(F)cc2)c2ccc(F)cc2)CC1
active: Potency [1] 13.8 µM and 19 µM | Potency [3] 17.4 µM and 16.9 µM | Potency [8] 19.5 µM and 21.3 µM
49 µM (active) and inactive: Potency [5] | Potency [10]
43.6 µM (active) and inactive: Potency [2] | Potency [7]
inactive: Potency [4] | Potency [9]
34.7 µM (active) and inactive: Potency [6]

CCCN(CC)CC1COC2(CCC(C(C)(C)C)CC2)O1 (stereo not given)
inactive: Potency [1] | Potency [2] | max response [3] -8.74% | Potency [4] | Potency [5] | Potency [6] | Potency [7] | Potency [8] | Potency [9]

[CH3][Hg][Cl]
active: Potency [1] 4.89 µM | Potency [2] 15.5 µM | Potency [3] 3.88 µM | Potency [4] 7.74 µM | Potency [5] 12.3 µM | Potency [6] 10.9 µM | Potency [7] 12.3 µM | Potency [8] 12.3 µM | Potency [10] 7.74 µM
inactive: Potency [9]

N#CNC#N
inactive: Potency [1] | Potency [2] | max response [3] 1.5% | Potency [4] | Potency [5] | Potency [6] | Potency [7] | Potency [8] | Potency [9] | Potency [10]

O=[N+]([O-])c1cc(Cl)ccc1Cl
inactive: Potency [1] | Potency [2] | max response [3] -0.799% | Potency [4] | Potency [5] | Potency [6] | Potency [7] | Potency [8] | Potency [9]

CC(=O)[O-].[Tl+]
active: Potency [3] 27.7 µM
inactive: Potency [1] | Potency [2] | Potency [4] | Potency [5] | Potency [6] | Potency [7] | Potency [8] | Potency [9] | Potency [10]

C[C@@H](Oc1ccc(Cl)cc1Cl)C(=O)O
inactive: Potency [1] | Potency [2] | max response [3] 0.534% | Potency [4] | Potency [5] | Potency [6] | Potency [7] | Potency [8] | Potency [9] | Potency [10]

CCS(=O)(=O)c1cccnc1S(=O)(=O)NC(=O)Nc1nc(OC)cc(OC)n1
inactive: Potency [1] | Potency [2] | max response [3] 6.92% | Potency [4] | Potency [5] | Potency [6] | Potency [7] | Potency [8] | Potency [9] | Potency [10]

ClC(Cl)=C(Cl)Cl
inactive: Potency [1] | Potency [2] | max response [3] 0.0111% | Potency [4] | Potency [5] | Potency [6] | Potency [7] | Potency [8] | Potency [9] | Potency [10]

CCCCCCCCCBr
inactive: Potency [1] | Potency [2] | max response [3] -6.03% | Potency [4] | Potency [5] | Potency [6] | Potency [7] | Potency [8] | Potency [9] | Potency [10]

Clc1ccc(-c2ccccc2)cc1
inactive: Potency [1] | Potency [2] | max response [3] -16.9% | Potency [4] | Potency [5] | Potency [6] | Potency [7] | Potency [8] | Potency [9]

CCN
inactive: Potency [1] | Potency [2] | max response [3] 19.6% | Potency [4] | Potency [5] | Potency [6] | Potency [7] | Potency [8] | Potency [9] | Potency [10]

Cc1ccc(OP(=O)(Oc2ccccc2)Oc2ccccc2)cc1
inactive: Potency [1] | Potency [2] | max response [3] -19.8% | Potency [4] | Potency [5] | Potency [6] | Potency [7] | Potency [8] | Potency [9] | Potency [10]

Cl/C=C\CCl
inactive: Potency [1] | Potency [2] | max response [3] 11.8% | Potency [4] | Potency [5] | Potency [6] | Potency [7] | Potency [8] | Potency [9] | Potency [10]

BrCBr
inactive: Potency [1] | Potency [2] | max response [3] 10.5% | Potency [4] | Potency [5] | Potency [6] | Potency [7] | Potency [8] | Potency [9] | Potency [10]

O=C(CCCN1CCC2(CC1)C(=O)NCN2c1ccccc1)c1ccc(F)cc1
active: Potency [1] 6.74 µM | Potency [3] 13.4 µM
inactive: Potency [2] | Potency [4] | Potency [5] | Potency [6] | Potency [7] | Potency [8] | Potency [9] | Potency [10]

O=[N+]([O-])c1cc(C(F)(F)F)c(Cl)c([N+](=O)[O-])c1Cl
inactive: Potency [9]
active: Potency [1] 6.92 µM | Potency [2] 43.6 µM | Potency [3] 4.9 µM | Potency [4] 7.76 µM | Potency [5] 49 µM | Potency [6] 21.9 µM | Potency [7] 24.5 µM | Potency [8] 19.5 µM | Potency [10] 7.76 µM

BrC(Br)Br
inactive: Potency [1] | Potency [2] | max response [3] 17.3% | Potency [4] | Potency [5] | Potency [6] | Potency [7] | Potency [8] | Potency [9] | Potency [10]

CCOC(=O)OC1=C(c2cc(C)ccc2C)C(=O)NC12CCC(OC)CC2 (stereo not given)
inactive: Potency [1] | Potency [2] | max response [3] -0.185% | Potency [4] | Potency [5] | Potency [6] | Potency [7] | Potency [8] | Potency [9] | Potency [10]

C[C@]12CC[C@@H]3c4ccc(OC(=O)N(CCCl)CCCl)cc4CC[C@H]3[C@@H]1CC[C@@H]2O
inactive: Potency [1] | Potency [2] | max response [3] -6.19% | Potency [4] | Potency [5] | Potency [6] | Potency [7] | Potency [8] | Potency [9] | Potency [10]

CCCCCCCCCCCCCN1CC(C)OC(C)C1 (stereo not given)
inactive: Potency [1] | Potency [2] | max response [3] -1.65% | Potency [4] | Potency [5] | Potency [6] | Potency [7] | Potency [8] | Potency [9] | Potency [10]

CCOP(=S)(OCC)SCS(=O)(=O)C(C)(C)C
inactive: Potency [1] | Potency [2] | max response [3] -15.1% | Potency [4] | Potency [5] | Potency [6] | Potency [7] | Potency [8] | Potency [9] | Potency [10]

CN(CCCC(O)c1cccnc1)N=O (stereo not given)
inactive: Potency [1] | Potency [2] | max response [3] -1.33% | Potency [4] | Potency [5] | Potency [6] | Potency [7] | Potency [8] | Potency [9] | Potency [10]

Cc1cc(C)cc(OP(=O)(Oc2cc(C)cc(C)c2)Oc2cc(C)cc(C)c2)c1
inactive: Potency [1] | Potency [2] | max response [3] -16.9% | Potency [4] | Potency [5] | Potency [6] | Potency [7] | Potency [8] | Potency [9] | Potency [10]

Cc1ccc(C(=O)Cl)cc1
inactive: Potency [1] | Potency [2] | max response [3] -5.57% | Potency [4] | Potency [5] | Potency [6] | Potency [7] | Potency [8] | Potency [9] | Potency [10]

CC(C)(O)c1cnn2c(-c3ccc(F)c(-c4c(F)cccc4C#N)c3)cnc2n1
active: Potency [1] 5.49 µM | Potency [3] 4.9 µM
inactive: Potency [2] | Potency [4] | Potency [5] | Potency [6] | Potency [7] | Potency [8]

CC(C)(C)OO
inactive: Potency [1] | Potency [2] | max response [3] 12.3% | Potency [4] | Potency [5] | Potency [6] | Potency [7] | Potency [8] | Potency [9] | Potency [10]

CN(CCCC(=O)c1cccnc1)N=O
inactive: Potency [1] | Potency [2] | max response [3] 13.5% | Potency [4] | Potency [5] | Potency [6] | Potency [7] | Potency [8] | Potency [9] | Potency [10]
